Reference: the supplement of paper PMC10037445
“And” between values parts separate entries of the source, which are not always exact repeats. Equal entries are not always repeated. Whole data set: some 2,900 compounds, median “NF-kB SEAP reporter activity, fold change vs agonist alone” near 0.99, cut for the highest 2% near 2.6. The sample holds the highest values, similar compounds and a random draw of the others, so the mix is not that of the screen.

Legend:
RAW-Dual [1] = assay: NF-kB SEAP reporter activity, fold change vs agonist alone; cytotoxicity flag (confluency mask): not cytotoxic; higher = enhanced NF-kB activity
Summary of the method: (§1)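 Cytotoxic wells were those whose IncuCyte confluency was below 70% of agonist controls in both mask sets. The cells were RAW-Dual macrophages at 50,000 cells/well in DMEM on 384-well plates, dosed with 50 nL of library stock by pin tool, stimulated with a PRR agonist 1 h later, and kept at 37 °C, 5% CO2 for 20 hours. IRF and NF-κB reporter activity, as fold change over agonist-alone wells, came from supernatant read by QuantiLuc luminescence and QuantiBlue absorbance, respectively.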

RAW-Dual [2] = assay: NF-kB SEAP reporter activity, fold change vs agonist alone; higher = enhanced NF-kB activity; settings: library stock concentration (final ~1000-fold dilution): 10 mM, cytotoxicity flag (confluency mask): not cytotoxic
Summary of the method: as §1

[3] = agonist: ODN 1826 (TLR9) 0.5 ug/mL
[4] = agonist: Pam2CSK4 (TLR2/6) 0.1 ug/mL
[5] = agonist: Pam3CSK4 (TLR2/1) 0.1 ug/mL

Structure (SMILES)	NF-kB SEAP reporter activity (RAW-Dual [1]; agonist: LPS (TLR4) 0.1 ug/mL)	NF-kB SEAP reporter activity (RAW-Dual [1]; [3])	NF-kB SEAP reporter activity (RAW-Dual [1]; [4])	NF-kB SEAP reporter activity (RAW-Dual [1]; [5])	NF-kB SEAP reporter activity (RAW-Dual [2]; agonist: Imiquimod (TLR7) […])	NF-kB SEAP reporter activity (RAW-Dual [2]; agonist: MPLA (TLR4) […])
Cc1ncc(Cl)cc1NCc1ccc(C(=O)NC(CC2CCCC2)C(=O)NC2CC2)s1 (stereo not given)					0.865	0.987
COCCCOc1cc(CC(CC(N)C(O)CC(C(=O)NCC(C)(C)C(N)=O)C(C)C)C(C)C)ccc1OC (stereo not given) (library stock concentration (final ~1000-fold dilution): 10 mM)	1.36 and 1.31	1.57 and 0.983	1.09 and 0.934	1.04 and 1.06		
CC1=NN(c2ccc(C)c(C)c2)C(=O)/C1=N\Nc1cccc(-c2cccc(C(=O)O)c2)c1O.NCCO.NCCO (library stock concentration (final ~1000-fold dilution): 10 mM)	2.92	1.31	1.58	1.34		
O.O=c1c(O)c(-c2ccc(O)cc2O)oc2cc(O)cc(O)c12					0.957	1.05
Cc1nc(-c2nc(-c3ccc(OC(F)(F)F)cc3)no2)nn1Cc1cccc(N2CCC(S(C)(=O)=O)CC2)c1 (library stock concentration (final ~1000-fold dilution): 10 mM)	2	0.837	0.462	0.849		
O.O=c1c(O)c(-c2ccc(O)cc2O)oc2cc(O)cc(O)c12 (library stock concentration (final ~1000-fold dilution): 10 mM)	1.52	1.13	1.15	1.18		
CC(C(=O)O)c1cccc(C(=O)c2ccccc2)c1 (stereo not given)					0.866	1.05
CC(C)C(C(=O)Nc1ccc(C(=O)NO)cc1)c1ccccc1 (stereo not given) (library stock concentration (final ~1000-fold dilution): 10 mM)	4.76	0.93	1.12	1.15		
Cc1ncc(Cl)cc1NCc1ccc(C(=O)NC(CC2CCCC2)C(=O)NC2CC2)s1 (stereo not given) (library stock concentration (final ~1000-fold dilution): 10 mM)	0.894	0.742	0.85	0.698		
CC(C)C(C(=O)Nc1ccc(C(=O)NO)cc1)c1ccccc1 (stereo not given)					0.965	0.937
CC(C(=O)O)c1cccc(C(=O)c2ccccc2)c1 (stereo not given) (library stock concentration (final ~1000-fold dilution): 10 mM)	1.02	1.01	1.11	1.19		
Cc1nc(-c2nc(-c3ccc(OC(F)(F)F)cc3)no2)nn1Cc1cccc(N2CCC(S(C)(=O)=O)CC2)c1					0.853	1.28
CC1=NN(c2ccc(C)c(C)c2)C(=O)/C1=N\Nc1cccc(-c2cccc(C(=O)O)c2)c1O.NCCO.NCCO					1.57	1.64
